Consider 34 compounds from ChEMBL document CHEMBL3988442, “University of Dundee, Small-Polar-MMV Screening Library” (2021).

SMILES strings stand for the structures. Out of some 48,000 compounds screened, about 13,000 (27%) showed an effect of 50% or more. This is one part of the list.

The test system of this test is Wolbachia pipientis. The test is described as follows: Anti-Wolbachia Cell-Based Screen. Type of test: functional. Conditions: 5 µM. On the set-up: scale not given: in the data most compounds retested in dose-response had high values.
As for `CC1CCN(C(=O)c2cn(-c3ccc(C(F)(F)F)cn3)nn2)CC1`, the “Percent Effect” value is -7.014%.

Regarding `CCCN(Cc1ccccn1)Cc1ccccc1OC`, the “Percent Effect” value is 8.723%.

In the case of `O=C(CN1C(=O)CCC1=O)NCc1cc(C2CC2)n(C2CCCC2)n1`, the “Percent Effect” value is -8.442%.

As to `O=C(c1cccc2c1OCO2)N1CCCC(n2cccn2)C1` (centres undefined), the “Percent Effect” value is given as 2.187%.

Take `CN1CCN(C(=O)N2CC[C@@](O)(c3ccccc3)[C@H]3CCCC[C@@H]32)CC1`: the “Percent Effect” value was determined as -18.77%.

As to `CC(C)c1nc(CN(C)C2CCCN(c3cccnn3)C2)no1` (centres undefined), the “Percent Effect” value came to 109.3%.

With `Cn1cccc1C(=O)N1CCCC2(CCCN2S(C)(=O)=O)C1` (centres undefined), the “Percent Effect” value was 2.477%.

In the case of `Fc1cccc(CNCC2Cn3nncc3CO2)c1` (centres undefined), the “Percent Effect” value is -13.19%.

Consider `Cc1nn(C)c(Oc2ccccc2)c1CNC1CCOc2ccccc21` (centres undefined), for which the “Percent Effect” value was 17.34%.

In the case of `Cc1nn(C)c(C)c1C1CCCN1C(=O)c1ccc(NC2CC2)nc1` (centres undefined), the “Percent Effect” value amounted to -8.845%.

Take `O=C(O)C(F)(F)F.O=S(=O)(C1CC1)N1CC[C@H](OCC2CC2)[C@@H]1Cc1cccnc1`: the “Percent Effect” value is on record as -0.6171%.

Regarding `Cc1cnc2n(c1=O)C(CC(=O)NCc1ccccc1Cl)CS2` (centres undefined), the “Percent Effect” value is 121.9%.

In the case of `CCN1CCc2[nH]cnc2C12CCN(c1ccc(Cl)c(C(=O)O)n1)CC2`, the “Percent Effect” value came to -7.204%.

Regarding `CCCN1CCCC1c1ccc(C(=O)N2CCOCC2)s1` (centres undefined), the “Percent Effect” value is -8.147%.

For `O=S(=O)(Nc1cnn(C2CCOCC2)c1)c1ccc2c(c1)CCO2`, the “Percent Effect” value was -1.173%.

As to `CC(C)[C@H]1COC(=O)N1Cc1noc(-c2ccccc2)n1`, the “Percent Effect” value worked out at -3.7%.

As to `CN(C)c1cc(C(=O)N2CCN(c3cnccn3)CC2)ccn1`, the “Percent Effect” value is -5.802%.

Consider `Cc1ncccc1NC(=O)[C@@H]1C[C@@H]2CCN(Cc3cccs3)C[C@H]2O1.O=C(O)C(F)(F)F.O=C(O)C(F)(F)F`, for which the “Percent Effect” value turned out to be -1.319%.

Turning to `CCc1nc(C2CCCN(C(=O)c3ccc(OC(C)C)nc3)C2)no1` (centres undefined), the “Percent Effect” value is 4.592%.

`CCCN(C)c1ccc(C(=O)Nc2c(C)nn(C(C)C)c2C)cc1`: the “Percent Effect” value is 9.882%.

As for `CN1C(=O)C(c2cccnc2)CC12CCN(C(=O)c1cccn1C)CC2` (centres undefined), the “Percent Effect” value is recorded as -11.09%.

Consider `Cc1noc(C)c1CNCC1COCc2c(-c3ccsc3)nnn2C1.O=C(O)C(F)(F)F` (centres undefined), for which the “Percent Effect” value was found to be 0.4259%.

Turning to `CN(CC(=O)NCCC#N)C(c1ccccc1)c1ccccc1`, the “Percent Effect” value was -3.756%.

Take `CC(C)c1nc(N2CCC(N3CCSCC3)CC2)c2cnn(C)c2n1`: the “Percent Effect” value is on record as 102.9%.

For the compound `CCC(C)NC(=O)Nc1ccc(CN2CCOC2=O)cc1` (centres undefined), the “Percent Effect” value is given as 17.46%.

Consider `O=S(=O)(c1cccnc1)N1CCN(CCn2ccnc2)CC1`, for which the “Percent Effect” value is recorded as 2.586%.

Take `FC(F)(F)c1n[nH]c2c1CN(Cc1cn3ccccc3n1)CC2`: the “Percent Effect” value was 10.05%.

As for `CC(C)(C)C(=O)CN1Cc2ccccc2NCCC1=O`, the “Percent Effect” value is 87.13%.

As for `CC(=O)N1CCC(n2nccc2-c2cnc(N3CCCC3)nc2)CC1`, the “Percent Effect” value was 98.34%.

As to `COCC(=O)Nc1ccc2c(c1)C1(CCOCC1)CN2CCF.O=C(O)C(F)(F)F`, the “Percent Effect” value is reported as 107%.

As to `O=C(c1cc2c(s1)CCC2)N1CCCC(c2cnccn2)C1` (centres undefined), the “Percent Effect” value was found to be 144.9%.

On to `O=S(=O)(NCC1CCN(c2cnccn2)CC1)c1cccs1`, for which the “Percent Effect” value is 107.7%.

Consider `COCc1ccccc1C(=O)OCc1noc(C)n1`, for which the “Percent Effect” value is recorded as 97.59%.

For `COCCN1CCC(CNC(=O)c2cc(C)cc(C)c2)C1` (centres undefined), the “Percent Effect” value is 11.6%.
